# Screening results (PubChem BioAssay)
# ALR H2O2 inh: blocks human ALR sulfhydryl oxidase activity | P55789 | purified ALR, DTT oxidation, H2O2 HRP-luminol luminescence | inhibition, % (concentration not given with the values) | 290,000 tested, 3.8% active | AID 485317;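 active = mean replicate inhibition above about 79%, with every replicate also reaching it, limit read from the data; inconclusive = only one of the two criteria met; inactive = mean below limit and not every replicate reaching it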
# Target sequence (P55789 whole entry, looked up): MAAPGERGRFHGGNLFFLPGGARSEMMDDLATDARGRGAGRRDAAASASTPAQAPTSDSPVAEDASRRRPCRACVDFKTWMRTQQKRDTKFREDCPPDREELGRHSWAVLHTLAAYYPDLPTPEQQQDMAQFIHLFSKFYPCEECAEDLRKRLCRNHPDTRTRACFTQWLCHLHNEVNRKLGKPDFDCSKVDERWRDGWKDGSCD
# Calb FLC: C. albicans growth modulation with fluconazole | C. albicans CaCi-2 (fluconazole-resistant clinical isolate) + fluconazole, Alamar Blue growth, 48 h | growth inhibition, % (concentration not given with the values) | 300,000 tested, 0.57% active;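 active = growth inhibition above about 58% in most replicates, limit read from the data, passing the limit was not always enough; inconclusive = exactly half the replicates above a set limit; inactive = most replicates below a set limit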;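 also: all wells also contain fluconazole at 8 µg/ml as a sub-toxic cotreatment; 0% = median of DMSO wells and 100% = median of geldanamycin control wells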
# PP1 counter: counter-screen for PP5 inhibitors: inhibitors of human PP1-alpha; P62136; purified PP1alpha, OMFP fluorescence; inhibition, % at 6.7 µM; 320,000 tested, 0.9% active;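 active = inhibition above the mean inhibition of all tested compounds plus 3 SD, computed separately for each screening campaign, cut at about 15% in these data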
# Target sequence (P62136 whole entry, looked up): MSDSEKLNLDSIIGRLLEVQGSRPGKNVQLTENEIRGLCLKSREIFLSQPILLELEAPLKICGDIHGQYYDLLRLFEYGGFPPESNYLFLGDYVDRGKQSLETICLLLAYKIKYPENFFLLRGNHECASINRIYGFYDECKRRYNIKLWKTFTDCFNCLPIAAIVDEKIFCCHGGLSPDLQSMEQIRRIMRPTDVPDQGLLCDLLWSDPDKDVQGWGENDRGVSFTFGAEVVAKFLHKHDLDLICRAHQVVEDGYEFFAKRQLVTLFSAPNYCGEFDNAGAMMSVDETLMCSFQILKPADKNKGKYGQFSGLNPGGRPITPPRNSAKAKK
# CSC inhib: blocks cancer stem cells; cancer stem cell-like cells viability, luminescence; AID 2717; 300,000 tested, 1.1% active; inhibition, % at 7.5 µM; in the data active = inhibition above about 75%; inconclusive = no clear call, values can overlap the other calls; tested in HMLE shEcad cells
# PP5 primary: PP5 (human) phosphatase inhibition | purified PP5c, OMFP substrate fluorescence | inhibition, % at 6.7 µM | 320,000 tested, 0.18% active | AID 1987;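 active = inhibition above the campaign's mean inhibition across all tested compounds plus 3 SD, cut at about 9.5% in these data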;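 also: 0% = DMSO only and 100% = 100 µM cantharidin control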
# Numbers without * were called inactive; ? = inconclusive; nt = no result given. An excerpt weighted towards active compounds, which were near 5.4% of everything screened.
SMILES,ALR H2O2 inh,Calb FLC,PP1 counter,CSC inhib,PP5 primary
Cc1ccc(Nc2c(N)c(=O)oc3ccccc23)cc1,nt,-27,1,41,0
COc1ccc(C(=O)Nc2ccc(S(=O)(=O)Nc3onc(C)c3C)cc2)cc1,-6,15,-2,nt,1
CCOC(=O)c1ccc2c(c1)[nH]c(=S)n2CC,83*,12,0,-10,0
O=C(NNc1nc2ccccc2nc1C(F)(F)F)c1ccccc1,98*,-25,1,-9,-1
CCOC(=O)c1ccc(NC(=O)CCC(=O)NCc2ccco2)cc1,1,-8,-7,-5,0
CC1CCC/C(=C\Nc2ccc(O)cc2)C1=O (stereo not given),99*,2,10,-7,4
O=c1c(OC2OC(CO)C(O)C(O)C2O)c(-c2ccc(O)c(O)c2)oc2cc(O)cc(O)c12 (stereo not given),99*,0,-2,-12,1
COc1ccc(NC(=O)COC(=O)C2CCN(C(=O)c3ccc(Cl)cc3)CC2)c([N+](=O)[O-])c1,-6,nt,nt,-2,nt
Cc1cccc2cc(CN(CC3CCCO3)C(=O)c3ccco3)c3nnnn3c12 (stereo not given),0,18,-1,nt,3
Cc1c(C(=O)O)oc2ccc(S(=O)(=O)N3CCCC3)cc12,-3,1,-4,-1,0
COc1ccc(-c2nnc(Nc3nc4c(OC)cccc4s3)o2)cc1,4,-6,4,81*,2
O=C1CS/C(=C\S(=O)(=O)c2ccc(Cl)cc2)N1,22,-6,-7,-11,-1
Cc1nnc(SCC(=O)Nc2ccccc2)c2ccccc12,99*,-5,3,2,2
COc1cc(/C=N/Nc2nc(Nc3ccccc3)nc(N3CCOCC3)n2)ccc1OC(=O)c1ccco1,-17,10,3,14,2
C=CCOc1ccc2c(c1)C(=NO)c1cc(OCC=C)ccc1-2,-4,-18,1,nt,2
CCOC(=O)N1CCN(C(=O)c2ccc(CS(=O)Cc3ccccc3Cl)o2)CC1 (stereo not given),?,-19,-2,-9,0
CCc1nnc(NC(=O)Cn2ccc(C(F)(F)F)n2)s1,0,95*,-2,-1,2
Cc1ccc(N(CC(O)CN2C(=O)NC(C)(C)C2=O)S(=O)(=O)c2ccc(C)cc2)cc1 (stereo not given),nt,-3,-8,2,-1
O=C(CN1C2CCCC1CC(NC(=O)C1CCCCC1)C2)Nc1ccccc1C(F)(F)F (stereo not given),1,-13,-1,-7,0
O=C(CCC(=O)N1CCCC(Nc2ccccc2)C1)c1ccc(F)cc1 (stereo not given),99*,9,7,2,2
O=C(COC(=O)c1ccc2ncsc2c1)NCc1ccc(F)cc1,-2,nt,2,6,2
CC(=O)n1cc(/C=N/NC(=O)c2ccccc2O)c2ccccc21,-4,-22,1,0,1
CC(C)c1ccc(C2c3[nH]c4ccccc4c3C[C@H]3C(=O)N(c4ccccc4C(=O)N4CCC[C@H]4C(=O)O)C(=O)N23)cc1 (stereo not given in full),98*,5,4,-5,4
Cc1ccc(SC(=O)c2c(C)noc2-c2cc(C)on2)cc1,nt,-7,11,81*,-1
O=C(c1ccco1)N1CCN(S(=O)(=O)c2ccc(F)cc2)CC1,nt,15,-2,-7,-1
SMILES,ALR H2O2 inh,Calb FLC,PP1 counter,CSC inhib,PP5 primary
O=C(O)Cc1ccc(C(=O)c2ccccc2)s1,-6,5,2,-5,0
Cc1ccc2oc(=O)c(/C=C(\O)c3ccccc3)nc2c1,98*,-15,1,15,4
O=C(Cc1ccc(Cl)cc1)Nc1ccc(S(=O)(=O)Nc2ncccn2)cc1,12,35,-2,-2,-2
C#CCSc1nnc(-c2cccc3ccccc23)o1,97*,-28,1,-11,3
CN(C)c1ccc(/C=C(\NC(=O)c2ccccc2)C(=O)NCCCN2CCOCC2)cc1,98*,-8,-4,-5,1
C[C@H](CCC(=O)O)[C@H]1CC[C@H]2[C@@H]3C(=O)C[C@@H]4CC(=O)CC[C@]4(C)[C@H]3CC(=O)[C@]12C,nt,nt,4,-7,-1
CCn1c2ccccc2c2cc(NC(=O)C(=O)N3CCOCC3)ccc21,91*,32,-5,9,3
COc1ccc(/C=N/NC(=O)CCc2c(C)n[nH]c2C)cc1OC,7,6,0,-7,0
S=c1[nH]nc(-c2ccccc2)n1/N=C/c1cccs1,24,105*,4,0,1
Cc1ccccc1-c1nc(CS(=O)(=O)CC(=O)NCc2ccc(F)cc2)c(C)o1,-17,-1,-1,-9,5
CCC(=O)Nc1ccc2nc(SCC(=O)N3CCOCC3)sc2c1,-22,-6,0,-18,3
O=c1c2c(nc3cc(-c4ccccc4Cl)[nH]n13)CCS2,38,-8,17*,24,1
O=C(N/N=C\c1ccc(-c2ccccc2[N+](=O)[O-])o1)C1COc2ccccc2O1 (stereo not given),75*,-2,5,-9,7
COc1ccc2[nH]c(=O)c(CNc3ccccc3)cc2c1,-8,2,1,1,1
Cc1cc(NC(=O)c2cc(Cl)ccc2Cl)no1,2,-24,-3,nt,1
O=C(COc1coc(CN2CCc3ccccc32)cc1=O)N1CCCCC1,?,32,3,18,-1
N#CCC(=O)Nc1ccc(C(=O)OCC(=O)N(Cc2ccccc2)C2CCS(=O)(=O)C2)cc1 (stereo not given),100*,7,13,15,-7
CCOC(=O)N1CCN(C(=O)C2CCN(S(=O)(=O)c3ccccc3)CC2)CC1,-22,-6,2,-12,2
Cc1cccc(-c2nc(CS(=O)CC(=O)N3CCCCC3)c(C)o2)c1 (stereo not given),100*,2,1,nt,4
COc1cc(NCc2ccccc2)c2ncn(C(C)C)c2c1,98*,nt,-2,-6,3
NC(=O)CC(NC(=O)c1ccccc1)c1ccc(N2CCC(N3CCCC3)CC2)c([N+](=O)[O-])c1 (stereo not given),-8,2,-1,-9,1
CC1=CC(C)[C@H](/C=N/n2c(=O)[nH]c3c([nH]c4ccc(C)cc43)c2=O)C(C)C1 (stereo not given in full),6,-3,0,87*,-3
Cc1cccc(Nc2c(-c3ccc(O)cc3)nc3ncccn23)c1,23,-12,0,14,0
Cc1ccc(-n2c(-c3nn(C)c(C)c3Cl)n[nH]c2=S)cc1,86*,-3,-2,-5,-1
O=C(NNC(=S)Nc1ccc(Cl)c(Cl)c1)c1cccc([N+](=O)[O-])c1,98*,-2,7,19,3
O=S(=O)(c1ccc2c(c1)CCN2)N1CCOCC1,78*,nt,1,nt,1
O=C(CSCc1ccc(F)cc1)Nc1nc2c(s1)CCCC2,?,-7,2,-3,2
COc1ccc(C(=O)C2CCCCC2=O)cc1 (stereo not given),10,-9,-1,-3,2
COC(=O)C1=C(C)NC(C)=C(C(=O)OC)C1c1ccc(NC(C)=O)cc1,-6,2,-1,-6,0
CC(C)CCn1c(CN2CCOCC2)nc2c1c(=O)n(C)c(=O)n2C,-5,-5,-1,-13,-1
